# Shown are actives, neighbours in structure and some others; about 2.3% of the full set was active somewhere.
# MEKK3 PB1 HTS: raises or lowers MEK5 binding to the human MEKK3 PB1 domain; Q99759; binding response (% of control), % at 10 µM; 290,000 tested, 1.4% active; bead-based flow cytometry, Alexa488-MEK5 binding to MEKK3; actives lie on both sides; 0 = blocked by unlabeled MEK5, 100 = vehicle; AID 1529;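 active means binding response more than 3 SD above or below the average of its plate-row segment, actives on both sides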;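 further: Alexa488 bead fluorescence after subtracting the streptavidin-only scavenger bead signal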
# Target sequence (Q99759 whole entry, looked up, the tested form may be a part): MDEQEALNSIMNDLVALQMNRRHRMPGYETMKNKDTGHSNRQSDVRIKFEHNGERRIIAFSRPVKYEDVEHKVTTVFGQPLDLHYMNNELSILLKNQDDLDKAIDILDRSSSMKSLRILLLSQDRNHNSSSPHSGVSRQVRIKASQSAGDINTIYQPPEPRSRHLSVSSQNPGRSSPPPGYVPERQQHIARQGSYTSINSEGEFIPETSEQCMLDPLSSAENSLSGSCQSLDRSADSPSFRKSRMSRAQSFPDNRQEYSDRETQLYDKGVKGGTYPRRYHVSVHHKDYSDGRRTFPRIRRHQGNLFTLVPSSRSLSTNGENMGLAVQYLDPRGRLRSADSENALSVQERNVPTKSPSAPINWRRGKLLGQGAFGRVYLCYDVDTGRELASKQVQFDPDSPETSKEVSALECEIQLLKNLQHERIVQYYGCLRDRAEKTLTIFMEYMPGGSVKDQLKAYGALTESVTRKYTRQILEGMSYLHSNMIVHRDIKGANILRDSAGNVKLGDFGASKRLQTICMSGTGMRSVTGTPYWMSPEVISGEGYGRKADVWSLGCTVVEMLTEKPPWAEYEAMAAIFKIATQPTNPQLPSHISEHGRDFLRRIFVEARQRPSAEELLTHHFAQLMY
# UBC13 inh: human UBC13 polyubiquitination inhibition | UBC13 polyubiquitin chain formation, TR-FRET | inhibition, % at 20 µM | AID 485273 | 330,000 tested, 0.47% active; in the data active means inhibition above about 45%, passing the limit was not always enough
# MEKK2mut PB1 HTS: signal of MEK5 binding to mutant human MEKK2 PB1 domain. bead flow cytometry, Alexa488-MEK5 binding to MEKK2 mutant. percent response, % at 10 µM. 290,000 tested, 0.35% active; in the data active means percent response above about 24%, passing the limit was not always enough
# MEKK2 WT-MEK5: raises or lowers MEK5 binding to wildtype human MEKK2 PB1 domain. AID 1531. binding response (% of control), % at 10 µM. bead flow cytometry, Alexa488-MEK5 binding to MEKK2 WT; actives lie on both sides. 290,000 tested, 1.1% active. Q9Y2U5; in the data active means binding response below about 67% or above about 130%
# MEKK2wt confirm: raises or lowers MEK5 binding to wildtype human MEKK2, retest | 5,900 tested, 2.4% active | shares compounds with MEKK3 PB1 HTS | AID 1892 | binding response (% of control), % at 10 µM | bead flow cytometry, Alexa488-MEK5 binding to MEKK2 WT; actives lie on both sides; in the data active means binding response below about 16% or above about 210%; inactive means in between
# MEKK2mut confirm: signal of MEK5 binding to mutant human MEKK2, retest; shares compounds with MEKK3 PB1 HTS; bead flow cytometry, Alexa488-MEK5 binding to MEKK2 mutant; percent response, % at 10 µM; 5,900 tested, 2% active; AID 1893; in the data active means percent response mostly above about 71%, no sharp cut-off; inactive means mostly below about 38%;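 further: higher means compound restores mutant binding toward wildtype level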
# MEKK3-MEK5 inh: MEKK3-MEK5 PB1 inhibition, single concentration confirmation; shares compounds with MEKK3 PB1 HTS; binding response (% of control), % at 10 µM; 5,900 tested, 1.8% active; bead flow cytometry, Alexa488-MEK5 binding to MEKK3; hits give low values;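 active means binding response below 72% of control, or above a set upper limit, though filed actives all read lower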;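 further: 100% = DMSO only wells and 0% = binding blocked by excess unlabeled MEK5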
# Casp3 UBC13 ctr: caspase-3 inhibition (UBC13 counter-screen). 1,400 tested, 4% active. inhibition, % at 20 µM. AID 488856. Recombinant caspase-3, Caspase-Glo 3/7 luminescence, 60 min. shares compounds with UBC13 inh;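 active means mean inhibition across replicates above about 26%, limit read from the data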;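 further: plate controls were DMSO with caspase-3 for no effect and DMSO wells lacking enzyme for full effect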
# UBC13 conf: confirmation of human UBC13 polyubiquitin inhibitors. shares compounds with UBC13 inh. UBC13 polyubiquitination, TR-FRET, biochemical. inhibition, % at 10 µM. 1,400 tested, 68% active; in the data active means inhibition above about 45%
# * hit, by the source's call; x = no result given.
SMILES,MEKK3 PB1 HTS,UBC13 inh,MEKK2mut PB1 HTS,MEKK2 WT-MEK5,MEKK2wt confirm,MEKK2mut confirm,MEKK3-MEK5 inh,Casp3 UBC13 ctr,UBC13 conf
CCOc1cc(CNCCc2ccc(S(N)(=O)=O)cc2)ccc1OCc1ccc(Cl)cc1,110,58*,46*,214*,183,37,105,8,66*
C#CCOCCOCCOCCNc1nc(N2CCN(C(=O)[C@H]([C@@H](C)CC)n3cc([C@@H](N)Cc4ccc(O)cc4)nn3)CC2)nc(N2CCN(C(=O)[C@H](Cc3ccc(O)cc3)n3cc([C@@H](N)C(C)CC)nn3)CC2)n1 (some centres undefined),109,64*,58*,191*,140,12,106,1,57*
COCCN(C)Cc1cn(-c2ccc(F)cc2F)nc1-c1ccccc1C,100,8,3,102,x,x,x,x,x
O=C1/C(=C/c2cccs2)SC(=S)N1NS(=O)(=O)c1ccccc1,103,-12,1,102,x,x,x,x,x
COc1ccc(CCNC(=O)COC(=O)/C=C/c2ccc(OC)c(OC)c2)cc1,107,3,12,136,x,x,x,x,x
CS(=O)(=O)NCCCCCCNS(C)(=O)=O,96,5,-3,97,x,x,x,x,x
CNC[C@@H](CC1CCCCC1)NC[C@H](CC(C)C)NCCc1cccc(C(F)(F)F)c1,109,92*,33*,234*,159,36,107,-1,80*
CCCCCCNC(=O)N[C@@H](C(=O)NCCC[C@H]1CN2C(=NC[C@@H]2Cc2ccccc2)N1CCc1cccc(OC)c1)C(C)C,109,57*,46*,201*,169,49,104,2,61*
Cc1nc2sccn2c(=O)c1CCN1CCC(=C(c2ccc(F)cc2)c2ccc(F)cc2)CC1,86,45*,12,146*,136,20,107,-1,22
O=C(C[n+]1ccc(CCSc2ccc(F)cc2)cc1)c1ccccc1,93,72*,249*,61*,149,27,101,0,124*
CC1(C)CC(=O)c2cn3c(nc2C1)nc1ccccc13,89,1,-3,102,x,x,x,x,x
CCN(Cc1cnn(C)c1)Cc1nc(C(c2ccccc2)c2ccccc2)no1,94,-10,-1,98,x,x,x,x,x
Cc1nonc1CN(C)C(=O)CC1C(=O)NCCN1Cc1cccc(C(F)(F)F)c1 (centres undefined),103,6,-12,97,x,x,x,x,x
Cc1ccc(CNC(=O)C2CCN(S(=O)(=O)c3ccc4c(c3)CC(C)N4C(=O)C3CCC3)CC2)o1 (centres undefined),97,-3,4,98,x,x,x,x,x
O=C(CSC1=N/C(=C/c2ccc(Cl)c(Cl)c2)C(=O)N1c1ccccc1F)NC1CC1,105,4,-1,100,x,x,x,x,x
Cc1cccc(N2CCN(C(=O)/C=C/c3cccs3)CC2)c1C,106,6,2,102,x,x,x,x,x
C=CCc1ccccc1OCC(O)CN1CCN(CCN2C(=O)c3cccc4cccc(c34)C2=O)CC1 (centres undefined),111,59*,23,193*,155,17,105,-4,97*
CN(C)CCCn1cnc2c(c1=N)C(c1ccccc1)c1ccc3ccccc3c1O2 (centres undefined),101,71*,26*,170*,194,64,103,2,82*
COc1cc(/C=N/N=C(N)N)ccc1OCc1ccc(Cl)cc1,122,91*,69*,230*,180,48,102,-3,112*

# Bioassay records: PubChem, several laboratories
